# Assay results from PubChem BioAssay (NCI).
# Compounds without any hit were thinned out: in the full panel of roughly 83,000, 20% have a hit.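 Compound tested at a single concentration for 48 hours in 96-well plates; a percent growth value below 10 was scored as active.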 Calls of active or inactive are those of the source.
# Tested on: SK-MEL-5 melanoma
# Experiment: NCI-60 one-dose screen, 48 h (100 = growth as untreated, 0 = no growth, -100 = all killed)
# Details: 10 µM unless noted
row,Compound,growth
1,CC1Cc2c(N(C)C)ncnc2N(C)c2ccc(O)cc21 (stereo not drawn),82.9% (inactive)
2,O=S(=O)(NCCCNc1cc(-c2cn(-c3ccccc3)nc2-c2cccc(O)c2)ccn1)c1ccc(C(F)(F)F)cc1,8.74% (active)
3,Cc1ccc(S(=O)(=O)N2CCC(C(=O)Nc3ccc(F)cc3F)CC2)cc1,64.8% (inactive)
4,COc1ccc2c(c1)NC(=O)CN2c1nc(NC2CC2)nc2ccccc12,-55.3% (active)
5,C=C1C(=O)O[C@H]2[C@H]1CC/C(COC(=O)NCCc1cccc(OC)c1)=C\CC[C@@]1(C)O[C@@H]21,87.6% (inactive)
6,COc1cc(-c2csc(NC(=O)c3cc(C(F)(F)F)cc(C(F)(F)F)c3)n2)cc(OC)c1OC,-30.1% (active)
7,Clc1nc(Cl)c2ncn(C/C=C/Cn3cnc4c(Cl)nc(Cl)nc43)c2n1,68.7% (inactive)
8,Cc1ccc2c(c1)C(C)Cc1c(ncnc1-n1cnc3ccccc31)N2C (stereo not drawn),12.2% (inactive)
9,CCN(CC)S(=O)(=O)c1ccc2[nH]c(=O)cc(C(=O)Nc3ccc(OC)cc3OC)c2c1,111% (inactive)
10,COC(=O)CCCCCN=Cc1c(O)c(O)c(C(C)C)c2cc(C)c(-c3c(C)cc4c(C(C)C)c(O)c(O)c(C=NCCCCCC(=O)OC)c4c3O)c(O)c12,32.3% (inactive)
11,CCC(=O)Oc1ccc2c(c1)CC[C@@H]1[C@@H]2CC[C@]2(C)C[C@H](OC(=O)CC)C[C@@H]12,60.4% (inactive)
12,C=C1C(=O)O[C@H]2[C@H]1CC/C(COC(=O)NCc1cc(OC)cc(OC)c1)=C\CC[C@@]1(C)O[C@@H]21,84.9% (inactive)
13,O=C(Nc1ccc(I)cc1)c1cc([N+](=O)[O-])ccc1O,-0.402% (active)
14,O=C(CNC(=O)c1cccc2ccccc12)Nc1ccccc1Oc1ccccc1,-33.1% (active)
15,O=C(/C=C/CN1CCOCC1)Nc1cc2c(Nc3ccc(F)c(Cl)c3F)ncnc2cc1OCCOC(F)F,50.4% (inactive)
16,O=C(NCCc1c[nH]c2ccccc12)C1Cc2ccccc2CN1C(=O)c1ccco1 (stereo not drawn),95.6% (inactive)
17,Nc1cc2c(cc1N)-c1cc(N)c(N)cc1C2,101% (inactive)
18,COc1ccc(/C(=N\O)c2cc(OC)c(OC)c(OC)c2)c(OC)c1N,11.3% (inactive)
19,CCC(c1ccc(OC)cc1)C(CC)c1ccc(O)c(CN2CCCC2)c1 (stereo not drawn),-91.8% (active)
20,CC(C)(C)c1cc(-c2nc3ccc(N4CCN(CCO)CC4)cc3[nH]2)cc(C(C)(C)C)c1O,74% (inactive)
21,OCc1c(-c2ccccc2)nc2sccn12,80.2% (inactive)
22,O=C(OCCCCOC(=O)n1cnc2ccccc21)n1cnc2ccccc21,101% (inactive)
23,OC1CC2c3ccccc3C1c1ccccc12 (stereo not drawn),106% (inactive)
